# Screen size: about 68,000 compounds; about 2,700 (4%) showed an effect of 50% or more. The sample holds strong results, similar compounds and a random draw of the others, so the mix is not that of the screen.
# Test system: Plasmodium berghei
# Assay: Screen against P. berghei liver stage (PbLuc), transformed with Luciferase, at 2uM
# Format: functional, HepG2
# Details: tested at 2 uM
row,SMILES,INHIBITION [%]
1,CC(C)COc1cncc(NCCc2nnc3ccccn23)n1,39.02
2,COc1cc(CN2CCCC2)ccc1Oc1ncccc1C(F)(F)F,43.1
3,COCCN1CCN(c2ccc(CN(C)C)cn2)CC1,-0.85
4,CN(CCCOc1ccccc1Cl)C(=O)CN1CCNC1=O,-9.33
5,CC(=O)N[C@H]1CCO[C@@H](c2cccc(NC(=O)c3ccc(=O)[nH]n3)c2)C1,-3.15
6,O=C1CO[C@@H]2CN(CC3CC3)C[C@H]2N1Cc1cccc(F)c1,52.81
7,CCC1=N[C@@]2(CC[C@@H]3CN(Cc4ccc(Cl)cc4)C[C@@H]32)C(=O)N1C,17.51
8,Cc1csc(N2CCCN(c3cc(C)nc(C)c3C#N)CC2)n1,-20.21
9,Cc1ccc(S(=O)(=O)N[C@H](CO)C(C)C)cc1N(C)C,-94.5
10,COc1ccc(NC(=O)C(c2ccc(OC)cc2)N2CCOCC2)cc1 (stereo unspecified),27.22
11,CN(Cc1ccco1)[C@@H]1CN(Cc2ccc(F)cc2)[C@@H]2CCCO[C@H]12,-12.36
12,CS(=O)(=O)NCCCN1CCCC1c1ccsc1 (stereo unspecified),51.46
13,COCc1cnc2n1CCN(C(=O)C1=CCCC1)C2C (stereo unspecified),53.46
14,OC1(CNc2ccc(Br)cn2)CCOCC1,-58.79
15,CC(=O)N1CC(=O)N(c2cnn(C)c2)CC12CCN(CC1CC1)C2 (stereo unspecified),-7.82
16,Cc1nc(-c2ccsc2)ccc1C(=O)NC(C)CN1CCOCC1 (stereo unspecified),50.75
17,CC(O)c1cnn(-c2ccccc2)c1 (stereo unspecified),23.06
18,O=C(Nc1ccccc1)N1CCC2(CC(=O)N(c3ccsc3)C2)C1 (stereo unspecified),57.31
19,COCCN1CC[C@]2(CN(C(=O)c3ccc[nH]3)C[C@H]2C)C1=O,16.21
20,CC(=O)NC(Cc1c[nH]c2cc(F)ccc12)C(=O)Nc1cnn(C)c1 (stereo unspecified),11.32
21,CN1CCc2cc(C(=O)N(C)C)c(NCC3CC3)nc2CC1,23.97

row,SMILES,INHIBITION [%]
1,CCc1nc(CN2CCCN(C(=O)c3occc3C)CC2)cs1,21.52
2,O=C(CC1COCCN1)N1CCC(N2CCc3ccccc3C2)CC1 (stereo unspecified),-3.38
3,NC(=O)N1CCC2(CC1)CN(c1ccsc1)C(=O)CO2,-12.73
4,CNC(=O)c1cccnc1NCc1ccc(Cn2cccn2)cc1,-6.29
5,COc1ccc(CC(=O)N2CCC(c3nnc4n3CCC4)CC2)cc1F,-25.23
6,Cc1nnc(SCCC(=O)N(C)Cc2ccc(F)cc2F)[nH]1,10.05
7,CCOC(=O)N1CCC(NC(C)Cc2cc(C)n[nH]2)CC1 (stereo unspecified),-0.88
8,CCOc1ccc(CN2CCCC(c3cc4ncccc4[nH]3)C2)cc1 (stereo unspecified),-12.12
9,CN(Cc1ccoc1)C(=O)CN1C(=O)OC(C)(C)C1=O,0.85
10,CCN1CCN(CC(O)c2ccc(F)cc2)CC1 (stereo unspecified),-5.15
11,O=C(Nc1ccccc1C(=O)NCCN1CCOCC1)c1ccco1,-4.93
12,COCCN1CCCC(O)(CN2CCN(Cc3ccncc3)CC2)C1=O (stereo unspecified),15.73
13,Cc1cc(N2CCCCC2)c(C#N)c(C)n1,54.44
14,CCCc1cc(C(=O)N(C)Cc2cccc3ncccc23)n(C)n1,-24.24
15,Cc1nccn1-c1ncccc1NC(=O)CCOCC(C)C,53.54
16,Cn1ncc2c1CN(C(=O)Cc1ccccn1)CC2COCC1CC1 (stereo unspecified),-4.69
17,CS(=O)(=O)NCCNC(=O)Cc1ccc(Br)s1,12.55
18,Cc1ncsc1C(=O)NC1CCN(c2ncccc2C#N)CC1,-4.58
19,Cn1cc(C(=O)O)c(-c2ccc(F)cc2F)n1,31.51
20,CCC(=O)N1CCN(C(=O)CCn2cc(Cl)cn2)[C@H]2CS(=O)(=O)C[C@H]21,32.71
21,CC(C)Cc1cc(NC(=O)c2ccncc2)n(C)n1,25.46

row,SMILES,INHIBITION [%]
1,Cc1nc(C)c(C(=O)N2CCCc3c(F)ccc(F)c32)o1,44.71
2,Cc1cccc(CN2C[C@@H]3CN(C(=O)c4ccsc4)C[C@@H]3C2=O)n1,-23.78
3,COCCC(C)NS(=O)(=O)c1ccc(C)c(N(C)C)c1 (stereo unspecified),52.6
4,COCCN1CCC(c2nc3cc(C)ccc3[nH]2)CC1,8.33
5,Cc1cc(C)c(OCC(=O)NS(=O)(=O)c2c(C)noc2C)c(C)c1,5.72
6,NCC1CCC(C(NC(=O)c2ccccn2)c2ccccn2)CC1 (stereo unspecified),8.1
7,c1ccc(Cn2cc3c(n2)C(CNCc2ccco2)OCC3)nc1 (stereo unspecified),15.96
8,Cc1cc(C)n(CC2CCCCN2CC(=O)N(C)Cc2ccco2)n1 (stereo unspecified),40.82
9,Cc1cnn(CC(C)NCc2ccccc2OCc2cccnc2)c1 (stereo unspecified),50.05
10,Cc1nc(CNC2CCN(Cc3ccccc3)C2)sc1C (stereo unspecified),36.28
11,c1ccc(CN2Cc3[nH]nc(COc4cccnc4)c3C2)nc1,18.6
12,O=C(Nc1ccc2c(ccn2CCN2CCOCC2)c1)c1ccccn1,13.72
13,CCc1nnc2n1CCN(C(=O)c1cc3ccc(F)cc3nc1C)C2,54.85
14,CC(c1nc(C2CC2)no1)N1CCN(Cc2nnc(C3CC3)o2)CC1 (stereo unspecified),49.01
15,Nc1nccc(N2CCC(c3cc(Cc4ccccc4)n[nH]3)CC2)n1,56.33
16,Cc1nc(NCCC23CCCN2CCC3)cc(C2CCNCC2)n1,50.61
17,Cc1cc(N2CCCC2c2nnc3n2CCCCC3)nc(N)n1 (stereo unspecified),38.89
18,CSCCC(=O)NS(=O)(=O)c1ccc2c(c1)OCCO2,-14.75
19,CN1CCC(c2cccc(-c3ccc(C(=O)O)cc3)n2)CC1,-39.93
